A short description of assay [1]: HepG2 liver cancer cell viability effects, profiling panel, resazurin fluorescence, 24 h, PK04 Diversity Set (AID 1172). Also: test concentration not given here. The conditions noted are these: higher = more signal. On the technique in general: Resazurin is reduced to fluorescent resorufin, in cell work by metabolically active cells.
Assay [2] is described as follows: basal S. cerevisiae growth modulation, no modifier, primary screen, OD600, strain BY4716, 24 h, basal condition (AID 1173). The conditions noted are these: OD600, 24 h, higher = more signal, called active from +8 up or from −8 down.
A short description of assay [3]: MM1S myeloma cell viability, profiling panel, resazurin fluorescence, basal, 24 h, PK04 Diversity Set (AID 1174).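 Also: MM1S multiple myeloma cell line; test concentration not given here.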 The conditions noted are these: higher = more signal, called active from +8 up or from −8 down.
The target in assay [4] is Dihydroorotate dehydrogenase (quinone), mitochondrial (Plasmodium falciparum (isolate 3D7)) (UniProt Q08210). Nature of the assay: PfDHODH enzyme inhibitors, primary screen, biochemical, C-terminal His tag, absorbance 600 nm (AID 1175).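 Also: recombinant parasite enzyme with a five histidine tag at its C terminus; test concentration not given here.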 The conditions noted are these: DCIP absorbance 600 nm, higher = more signal, called active from +8 up or from −8 down.
Sequence of Dihydroorotate dehydrogenase (quinone), mitochondrial (Plasmodium falciparum (isolate 3D7)) (Q08210 whole entry, looked up): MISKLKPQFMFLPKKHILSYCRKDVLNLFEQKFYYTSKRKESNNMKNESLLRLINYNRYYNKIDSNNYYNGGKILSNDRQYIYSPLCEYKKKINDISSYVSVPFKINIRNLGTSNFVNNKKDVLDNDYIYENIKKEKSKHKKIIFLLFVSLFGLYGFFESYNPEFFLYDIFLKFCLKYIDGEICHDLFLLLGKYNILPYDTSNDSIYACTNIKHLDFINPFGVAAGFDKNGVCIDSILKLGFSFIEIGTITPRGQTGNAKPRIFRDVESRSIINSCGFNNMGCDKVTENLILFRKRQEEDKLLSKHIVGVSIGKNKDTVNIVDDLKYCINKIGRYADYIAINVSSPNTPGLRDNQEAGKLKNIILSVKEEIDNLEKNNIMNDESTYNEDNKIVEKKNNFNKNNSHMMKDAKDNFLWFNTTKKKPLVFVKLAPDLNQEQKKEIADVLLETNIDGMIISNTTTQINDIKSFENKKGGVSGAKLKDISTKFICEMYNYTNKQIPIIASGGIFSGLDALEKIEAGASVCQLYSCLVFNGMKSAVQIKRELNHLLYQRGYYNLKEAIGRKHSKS
The nature of assay [5]: P. aeruginosa biofilm formation inhibitors, primary screen, strain PAO1, LB-PBS medium, absorbance 600 nm (AID 1176). Also: test concentration not given here. The following applies: P. aeruginosa PAO1 growth/biofilm, A600, 12 h; higher = more signal.
A short description of assay [6]: S. cerevisiae RM11-1a growth modifiers, primary screen, strain RM11-1a, OD600, basal, 24 h (AID 1177).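 Also: cultures grown under basal conditions with no added stressor; test concentration not given here.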 The conditions noted are these: OD600, 24 h, higher = more signal, called active from +8 up or from −8 down.
Assay [7] can be described thus: E. coli acrAB mutant growth effects, primary screen, E. coli filamentation inducers, strain DRC39, OD650, 24 h (AID 1178).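 Also: growth measured as culture turbidity by optical density at 650 nm; test concentration not given here.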 The following applies: higher = more signal, called active from +8 up or from −8 down.
The nature of assay [8]: E. coli acrAB mutant growth effects, primary screen, E. coli filamentation inducers, strain DRC39, OD650, 48 h (AID 1179).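 Also: screen aims at cell division blockers that make cells filament.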 The conditions noted are these: E. coli DRC39 delta-acrAB growth, higher = more signal, called active from +8 up or from −8 down.
Assay [9] can be described thus: RPMI8226 myeloma cell viability, profiling panel, resazurin fluorescence, basal, 24 h, PK04 Diversity Set (AID 1180).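 Also: RPMI8826 multiple myeloma cell line at 5000 cells per well; test concentration not given here.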 The following applies: higher = more signal.
For assay [10], the target named is E3 ubiquitin-protein ligase XIAP (Homo sapiens) (UniProt P98170). In words: XIAP binders, primary screen, biophysical, small-molecule microarray, fluorescence 635 nm (AID 1181).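 Also: score merges 667 nm emission and signal to noise over triplicate slides.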 The following applies: small-molecule microarray binding, higher = more signal.
Sequence of E3 ubiquitin-protein ligase XIAP (Homo sapiens) (P98170 whole entry, looked up): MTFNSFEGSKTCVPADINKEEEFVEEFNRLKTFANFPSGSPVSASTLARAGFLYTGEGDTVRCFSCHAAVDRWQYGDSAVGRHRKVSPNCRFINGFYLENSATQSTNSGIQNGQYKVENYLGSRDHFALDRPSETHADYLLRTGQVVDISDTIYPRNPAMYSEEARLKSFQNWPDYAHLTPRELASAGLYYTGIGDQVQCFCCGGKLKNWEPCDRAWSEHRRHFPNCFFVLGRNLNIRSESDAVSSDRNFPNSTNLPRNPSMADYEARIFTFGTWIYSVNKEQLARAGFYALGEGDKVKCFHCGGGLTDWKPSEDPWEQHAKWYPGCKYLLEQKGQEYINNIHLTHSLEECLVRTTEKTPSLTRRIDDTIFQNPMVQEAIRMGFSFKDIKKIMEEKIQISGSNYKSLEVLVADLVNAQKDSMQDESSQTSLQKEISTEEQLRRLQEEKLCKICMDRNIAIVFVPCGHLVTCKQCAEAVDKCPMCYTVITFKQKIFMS

Calls of active or inactive are those of the source. Unless noted, no rule for the calls is given here.

As for `COC(=O)[C@@]1(Cc2ccc(OC)cc2)[C@H]2c3cc(C(=O)N(C)C)n(Cc4cc(C)n(C)n4)c3C[C@H]2CN1C(=O)c1ccccc1`, the z-score in assay [1] is -1.04; in [2], 0.932 (inactive); in assay [3], -1.82 (inactive); in [5], 0.992 (inactive); in assay [6] it was 0.949 (inactive); in assay [7] it was -1.2 (inactive). Also, the z-score in assay [8] is -1.29 (inactive); in [9], -0.936. Further, the composite z-score in [4] was -0.546 (inactive); in [10], 0.0018.
In the case of `COCCCNC(=O)[C@]1(CCS(=O)(=O)c2ccccc2)N=C(c2ccc(OCCCO)cc2)O[C@@H]1c1ccccc1`, the z-score was 0.484 in assay [1]; -0.324 (inactive) in [2]; 0.294 (inactive) in [3]; -0.0304 (inactive) in assay [5]; -0.588 (inactive) in assay [6]; 0.604 (inactive) in [7]. In addition, the results for the z-score in assay [8] and in assay [9] were 0.607 (inactive) and -0.0847, respectively. The figures for the composite z-score in assay [4] and in assay [10] were 0.888 (inactive) and 0.209, respectively.
On to `COCCOC(=O)N1C(=O)[C@@]2(c3cc(C#CCNC(N)=O)ccc31)[C@H](c1ccc(OCCO)cc1)N1[C@H](c3ccccc3)[C@H](c3ccccc3)OC(=O)[C@H]1[C@@H]2C(=O)N1CCN(c2ncccn2)CC1`, for which the z-score in [1] was 0.26; in assay [2], 1.51 (inactive); in [3], -0.0528 (inactive); in [5], 2.5 (inactive); in assay [6], 2.05 (inactive); in [7], -0.157 (inactive). Besides, the z-score in [8] was -0.327 (inactive); in assay [9] it was 0.0246. For the same compound, the composite z-score is -0.239 (inactive) in assay [4] and 0.1 in [10].
Consider `CN(C)C(=O)[C@@]1(CCS(=O)(=O)c2ccccc2)N=C(c2ccc(OCCCO)cc2)O[C@H]1c1ccccc1CN=[N+]=[N-]`, for which the z-score in assay [1] is 1.01; in [2] it was -1.19 (inactive); in [3], 0.958 (inactive); in assay [5], -0.385 (inactive); in assay [6], -0.791 (inactive); in [7] it was 1.13 (inactive). Further, the results for the z-score in assay [8] and in [9] were 0.802 (inactive) and 0.251, respectively. The composite z-score in [4] is 0.307 (inactive); in assay [10] it was -0.0381.
In the case of `[N-]=[N+]=Nc1ccccc1[C@@H]1OC(c2ccc(OCCCO)cc2)=N[C@]1(CCS(=O)(=O)c1ccccc1)C(=O)NCc1ccccc1`, the z-score in assay [1] is -0.287; in assay [2], 1.18 (inactive); in assay [3], -0.37 (inactive); in assay [5] it was 0.727 (inactive); in [6], 1.4 (inactive); in assay [7] it was 0.439 (inactive). The z-score in [8] was 1.01 (inactive); in [9], -0.893. Besides, the composite z-score in [4] is -2.59 (inactive); in [10] it was 0.125.
Take `C=CCN1C(=O)[C@@]2(O[C@@H](CCn3cc([C@H](O)c4ccccc4)nn3)[C@H]([Si](C)(C)c3ccc(OC)cc3)[C@H]2C)c2cc(NC(=O)c3ccc(OC)cc3)ccc21`: the z-score in assay [1] is -1.55; in assay [2] it was 0.336 (inactive); in assay [3] it was -2.19 (inactive); in assay [5], 0.389 (inactive); in [6], 2.42 (inactive); in assay [7], 0.628 (inactive). Also, the z-score in [8] is 0.146 (inactive); in assay [9], -2.35. The results for the composite z-score in assay [4] and in [10] were 0.874 (inactive) and 0.176, respectively.
Turning to `CCOC(=O)C[C@H]1[C@H](OC(=O)c2ccccc2-c2ccccc2)[C@@H](NC(=O)c2ccccc2)c2cc(OCCCO)ccc2N1C(=O)Cc1ccc(OC)cc1`, the z-score in [1] was 0.834; in [2] it was 0.606 (inactive); in assay [3], -0.397 (inactive); in assay [5], 0.142 (inactive); in assay [6], 0.143 (inactive); in assay [7] it was 0.228 (inactive). In addition, the z-score in [8] is 0.15 (inactive); in [9] it was -0.37. The composite z-score in assay [4] is -0.369 (inactive); in assay [10], 0.0871.
As to `COC(=O)c1ccc(OC)c(/C=C\CC(CCc2ccccc2)OC(C)=O)c1` (stereo not given), the z-score in assay [1] is -0.928; in assay [2] it was -0.527 (inactive); in [3] it was -0.0834 (inactive); in assay [5] it was -0.131 (inactive); in assay [6] it was -0.424 (inactive); in assay [7] it was 0.0214 (inactive). Also, the results for the z-score in [8] and in assay [9] were -0.238 (inactive) and 0.271, respectively. Besides, the results for the composite z-score in assay [4] and in [10] were -0.162 (inactive) and -0.253, respectively.
Regarding `COC(=O)[C@@]1(Cc2ccc(OC)cc2)[C@H]2c3cc(C(=O)N(C)C)n(Cc4cc(F)c(F)c(F)c4)c3C[C@H]2CN1C(=O)c1ccccc1`, the z-score in assay [1] is -1.07; in [2] it was 1.83 (inactive); in [3], -2.61 (inactive); in [5], 4.06 (inactive); in assay [6] it was 0.726 (inactive); in assay [7] it was -0.337 (inactive). In addition, the z-score in assay [8] is -0.622 (inactive); in assay [9], -2.32. Further, the composite z-score was -2.65 (inactive) in [4] and 0.0957 in assay [10].
Take `CN(C)CCCCCCNC(=O)[C@@H]1C[C@@H]2C(=O)NCC(=O)N2[C@@H]1c1ccc(O)cc1`: the z-score in assay [1] was -1.01; in assay [2] it was -1.06 (inactive); in assay [3], -1.26 (inactive); in assay [5], -0.13 (inactive); in [6] it was -0.832 (inactive); in [7], -0.208 (inactive). The z-score in [8] was -0.823 (inactive); in assay [9], -1.35. Further, the composite z-score was -0.493 (inactive) in assay [4] and 0.249 in [10].

These data come from PubChem BioAssay.
